Rows were chosen to be rich in hits. Some 2.6% of all compounds tested hit in one or more screens of this group.
HIF-2a block: HIF-2a reporter inhibitors, primary screen, luminescence, 786-0 RCC cells; 786-0 RCC cells HIF-2a reporter, luciferase luminescence, overnight; inhibition, % at 18.8 µM; 360,000 tested, 0.72% active;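 active means inhibition of the luminescence signal of 40% or more relative to plate controls, in a single-dose primary screen at 18.75 µM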
Shn3 inh set2: reduction of Shn3 3'UTR firefly luciferase signal, primary screen, Schnurri-3 inhibitor project, cell-based, Clone20 osteoblasts, set 2; Clone20 osteoblast Shn3 3'UTR firefly luciferase, 24 h; inhibition, % at 12.5 µM; 360,000 tested, 0.52% active;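 active means mean inhibition of at least 75% with every replicate also reaching 75%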
Peg3 promoter: Peg3 promoter-driven luciferase inhibitors, primary screen, cell-based, HeLa, luciferase luminescence | HeLa PEG-Prom luciferase reporter, overnight | inhibition, % at 20 µM | 360,000 tested, 1.7% active;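 active means inhibition of at least 50% at 20 µM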
KKLEB cytotox: cytotoxicity in KKLEB CF airway cells, primary screen, cytotoxicity control for CF NF-kB inhibitor project, cell-based, uHTS, fluorescence assay plates. activity change (cytotoxicity), % at 5 µM. AID 602141, 2011. 360,000 tested, 0.36% active. KKLEB CF airway cells viability, ATPlite luminescence, overnight; active compounds read low; cells stimulated with P. aeruginosa culture filtrate;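 active means corrected activity change at or below -50% at 5 µM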
CF NFkB inh: inhibitors of PAF-induced NF-kB signaling, primary screen, cell-based, GFP fluorescence, uHTS; KKLEB NF-kB-GFP reporter, GFP fluorescence overnight; inhibition, % at 5 µM; 360,000 tested, 0.86% active;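 active means at least 50% inhibition at 5 µM, scaled per plate between neutral and stimulator controls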;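 further: PAF is a Pseudomonas aeruginosa culture filtrate used as stimulus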
Mdm2 MdmX conf: retested Mdm2-MdmX interaction blockers, confirmation, cell-based, luminescence, single concentration, set 2; shares compounds with HIF-2a block; SaOS-2 split-luciferase Mdm2/MdmX complementation; inhibition, % at 8 µM; 740 tested, 99% active;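 active means mean inhibition of the luminescence signal across two replicates at or above 26 percent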
Target sequence (O15151 whole entry, looked up): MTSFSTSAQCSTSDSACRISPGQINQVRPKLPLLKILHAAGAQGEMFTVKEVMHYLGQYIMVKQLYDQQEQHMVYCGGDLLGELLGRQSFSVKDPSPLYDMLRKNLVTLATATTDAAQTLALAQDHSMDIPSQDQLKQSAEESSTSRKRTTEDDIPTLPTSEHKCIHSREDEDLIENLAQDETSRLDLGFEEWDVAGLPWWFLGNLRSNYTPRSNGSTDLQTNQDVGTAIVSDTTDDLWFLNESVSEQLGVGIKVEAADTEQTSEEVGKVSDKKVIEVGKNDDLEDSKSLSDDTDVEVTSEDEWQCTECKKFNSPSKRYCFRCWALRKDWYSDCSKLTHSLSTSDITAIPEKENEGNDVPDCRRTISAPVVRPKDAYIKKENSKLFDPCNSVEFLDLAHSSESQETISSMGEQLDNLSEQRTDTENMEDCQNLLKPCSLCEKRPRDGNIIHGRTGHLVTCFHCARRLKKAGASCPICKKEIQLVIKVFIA
Target sequence (Q00987 whole entry, looked up): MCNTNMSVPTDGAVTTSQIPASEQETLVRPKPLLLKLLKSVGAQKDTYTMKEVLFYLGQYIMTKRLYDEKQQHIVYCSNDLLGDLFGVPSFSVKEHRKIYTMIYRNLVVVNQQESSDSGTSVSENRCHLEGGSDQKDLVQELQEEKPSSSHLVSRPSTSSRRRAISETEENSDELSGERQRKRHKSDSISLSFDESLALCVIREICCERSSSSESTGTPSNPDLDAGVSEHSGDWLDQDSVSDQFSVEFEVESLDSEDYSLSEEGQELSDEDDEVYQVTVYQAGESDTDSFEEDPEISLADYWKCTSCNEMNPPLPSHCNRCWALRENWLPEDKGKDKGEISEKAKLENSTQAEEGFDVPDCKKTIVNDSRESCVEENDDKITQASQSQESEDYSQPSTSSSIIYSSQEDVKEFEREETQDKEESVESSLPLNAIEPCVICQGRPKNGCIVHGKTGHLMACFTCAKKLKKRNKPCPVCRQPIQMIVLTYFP
HIF-2a inh conf: HIF-2a reporter inhibitor retest, confirmation, luminescence, 786-0 RCC cells | shares compounds with HIF-2a block | HIF-2a luciferase reporter luminescence, overnight | inhibition, % at 18.8 µM | 1,800 tested, 56% active | AID 651580, 2012;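 active means mean inhibition across four replicates of at least 40 percent at the single tested concentration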
HIF-1a cs: HIF-1a luciferase reporter signal reduction – MiaPaCa-2 cells, single concentration, counter-screen for HIF-2a inhibitor project, confirmation; MiaPaCa-2 HIF-1a luciferase reporter, desferoxamine, overnight; shares compounds with HIF-2a block; 1,800 tested, 72% active; inhibition, % at 18.8 µM;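 active means mean inhibition of the reporter signal across four replicates at the single tested dose of 50% or more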
Numbers stand for hits; 0 = inactive; - = not tested or not shown.

SMILES	HIF-2a block	Shn3 inh set2	Peg3 promoter	KKLEB cytotox	CF NFkB inh	HIF-2a inh conf	HIF-1a cs	others
CC(C)C[C@@H](CN1CCC[C@@H]1CN1C(=O)C(=O)NC[C@@H]1Cc1ccccc1)N1C[C@H](Cc2ccccc2)N(CC2CCCCCC2)C(=O)C1=O	80	0	55	0	0	0	105
N#CC(c1cccc(Cl)c1)c1ccc2c(C(F)(F)F)cc(C(F)(F)F)nc2n1 (stereo unspecified)	0	87.6	56.9	-60.2	52.7	-	-	Mdm2 MdmX conf=101.7
N#Cc1c(NC(=O)CSc2ncn[nH]2)sc2c1CCCCC2	90.2	0	0	0	0	96.1	70.0
CCCC1C2C(=O)N(c3cccc(C)c3)C(=O)C2ON1c1ccccc1 (stereo unspecified)	0	0	0	0	0	-	-
Cc1ccnc(N/C=C(/NC(=O)c2ccccc2)C(=O)N/N=C\c2ccc(F)cc2)n1	66.5	94.2	0	0	0	68.7	87.6
COC(=O)c1cc(=O)n(Cc2ccco2)c(=Nc2ccc(F)c(Cl)c2)s1	67.4	0	102.2	0	0	62.3	105.3
O=C(CN1C(=O)c2ccccc2S1(=O)=O)c1ccc(F)cc1	57	0	58	0	0	64	59
COc1cccc(COC(=O)C2CCN(S(=O)(=O)c3ccc(C)cc3)CC2)c1OC	0	0	0	0	0	-	-
CCc1ccccc1N(C1=NCCCS1)S(=O)(=O)c1ccc(C(C)(C)C)cc1	0	0	0	0	0	-	-
CCOc1ccc(NC(=O)N2CCC(NC(=O)C(Cc3cccc(F)c3)NC(C)=O)CC2)cc1 (stereo unspecified)	0	0	0	0	0	-	-
CC(=NNC(=S)Nc1cccc(Cl)c1)c1ccccn1	72	0	93	0	0	0	0
Cc1ccc(Cn2ccsc2=NC(=O)CCl)cc1	0	0	0	-92	94	-	-	Mdm2 MdmX conf=103
COc1ccc(-c2cc3nc(-c4ccccc4)cc(N4CCCC(O)C4)n3n2)cc1 (stereo unspecified)	43	0	0	0	0	0	90
ClC(Cl)(c1nnnn1-c1ccccc1)c1nnnn1-c1ccccc1	51.5	0	0	0	0	0	0
FC(F)(F)c1nnc(-c2ccccc2)nc1Sc1ccccc1	78.4	0	71.7	0	0	0	66.6
CC(=O)Cn1ncc(Br)c(Br)c1=O	97.0	97.2	97.6	-82.8	95.5	94.6	105.0
COc1cccc(C2=Cc3ccc(F)cc3C(CC(C)=O)N2c2ccc(-c3cncnc3)cc2)c1 (stereo unspecified)	0	-	-	-	-	-	-
O=C(COC(=O)COc1ccccc1)Nc1ccc(Br)cc1Br	0	0	0	0	0	-	-
COc1ccc(NC(=O)Cn2nnc(C(=O)NCc3ccccc3)c2N)cc1Cl	0	0	0	0	0	-	-
Cc1ccc(CCNC(=O)C2CCC(=O)N2Cc2cccnc2)cc1 (stereo unspecified)	0	0	0	0	0	-	-
CC(C)N(c1ccccc1)c1ccc(NC(=O)[C@@H]2O[C@H](CO)[C@H](O)[C@H](O)[C@H]2O)cc1	0	0	0	0	0	-	-
Cc1ccc(-c2cc(C(=O)Nc3ccc(S(=O)(=O)N4CC(C)OC(C)C4)cc3)[nH]n2)c(O)c1 (stereo unspecified)	0	0	0	0	0	-	-
COC1=C(c2ccccc2)C(=O)c2ccccc2C1=O	0	0	0	0	0	-	-
Cc1cc(C)c(C)c(OCC(=O)NCC2CCCO2)c1 (stereo unspecified)	0	0	0	0	0	-	-
Cc1nc(S(=O)(=O)N(C)c2ccccc2)c(C#N)c(C)c1Cl	0	0	53.9	0	0	-	-	Mdm2 MdmX conf=102.7
COc1ccc(C(OCC(O)CNCCc2ccccc2)c2ccc(OC)cc2)cc1 (stereo unspecified)	0	0	0	0	0	-	-
Cc1ccc(Nc2nnc(SCC(=O)Nc3cc(C(=O)O)ccc3C)s2)c(C)c1	0	0	0	0	0	-	-

Assay outcomes: PubChem, several laboratories
